From PubChem BioAssay (NCATS)
Results filed as inconclusive are left out. Values without a mark were called inactive. Calls of active or inactive are those of the source. Calls come from the whole dose curve; as a rule, active = well fitted inhibition curve with a large enough effect; inconclusive = small, poorly fitted or top-dose-only effect; inactive = flat fitted curve, though single readings scatter.

Tested on: not listed separately
Assay: Drug repurposing screens with cells derived from glioblastoma tumor samples (AID 1345199); note: nearly all actives have a fitted effect of over 40% in size
Settings: GBM patient neurospheres viability, ATP luminescence, 48 h; tumour line A
Summary of the method: (§1)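 Four patient lines of CD133+ GBM neurospheres were screened at several concentrations; hits were retested in those lines plus three slower-growing GBM lines, using 48-hour treatment and ATP-based viability.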
% is set by controls: 0 for no effect and ±100 for the full control effect; potency is the fitted concentration of half-maximal effect.

Compound	Potency
CO[C@H]1C[C@H](O[C@@H]2/C(C)=C/C[C@@H]3C[C@@H](C[C@]4(CC[C@H](C)[C@@H](C5CCCCC5)O4)O3)OC(=O)[C@@H]3C=C(C)/C(=N/O)[C@H]4OC/C(=C\C=C\[C@@H]2C)[C@]43O)O[C@@H](C)[C@@H]1O	10 µM (active)
CC(C)(C)NC[C@H](O)COc1ccccc1C1CCCC1	4.47 µM (active)
CCCCCCCCCCCCCCCCCCOCC(COP(=O)([O-])OCC[N+](C)(C)C)OC (configuration not stated)	35.5 µM (active)
CCSc1ccc2c(c1)N(CCCN1CCN(C)CC1)c1ccccc1S2	6.31 µM (active)

Tested on: astro (control astrocytes)
Assay: as above
Settings: viability, ATP luminescence, 48 h; series mostly up to 45.9 µM; activity, negative = cell killing: at the top concentration
Summary of the method: as §1

Compound	activity, negative = cell killing
CC(CCc1ccc(O)cc1)NCC(O)c1ccc(O)cc1 (configuration not stated)	-24%
CO[C@H]1C[C@H](O[C@@H]2/C(C)=C/C[C@@H]3C[C@@H](C[C@]4(CC[C@H](C)[C@@H](C5CCCCC5)O4)O3)OC(=O)[C@@H]3C=C(C)/C(=N/O)[C@H]4OC/C(=C\C=C\[C@@H]2C)[C@]43O)O[C@@H](C)[C@@H]1O	-20.4%
O=C(/C=C/c1cccc(F)c1)NC1CC1	-7.2%
CC[C@H]1NC(=O)[C@@H](NC(=O)c2ncccc2O)[C@@H](C)OC(=O)[C@H](c2ccccc2)NC(=O)[C@@H]2CC(=O)CCN2C(=O)[C@H](Cc2ccccc2)N(C)C(=O)[C@@H]2CCCN2C1=O	-10.5%
C[Se]CC[C@H](N)C(=O)O	-13.7%
CC(C)(C)C(=O)OCC(=O)[C@H]1CC[C@H]2[C@@H]3CCC4=CC(=O)CC[C@]4(C)[C@H]3CC[C@]12C	-3.25%
NC(=O)[C@@H]1C[C@]2(NC(=O)NC2=O)c2cc(F)ccc2O1	-18.2%
CCCCC/C=C\CCC(=O)N[C@H]1[C@H](Oc2c3cc4cc2Oc2ccc(cc2Cl)[C@@H](O[C@@H]2O[C@H](CO)[C@@H](O)[C@H](O)[C@H]2NC(C)=O)[C@@H]2NC(=O)[C@H](NC(=O)[C@@H]4NC(=O)[C@H]4NC(=O)[C@@H](Cc5ccc(c(Cl)c5)O3)NC(=O)[C@H](N)c3ccc(O)c(c3)Oc3cc(O)cc4c3)c3ccc(O)c(c3)-c3c(O[C@H]4O[C@H](CO)[C@@H](O)[C@H](O)[C@@H]4O)cc(O)cc3[C@@H](C(=O)O)NC2=O)O[C@H](CO)[C@@H](O)[C@@H]1O	12.8%
Cc1cc(=O)c(C(=O)N[C@@H](C(=O)N[C@@H]2C(=O)N3C(C(=O)O)=C(CSc4nnnn4C)CS[C@H]23)c2ccc(O)cc2)c[nH]1	-2.57%
FC(F)(F)COCC(F)(F)F	-7.18%
CC1CCCC(C)N1NC(=O)c1ccc(Cl)c(S(N)(=O)=O)c1 (configuration not stated)	-8.24% [at 21.2 µM]
COC1[C@@H](O[C@@H]2O[C@H](C)[C@@H](O[C@H]3C[C@@](C)(O)[C@H](OC(=O)CC(C)C)[C@H](C)O3)[C@H](N(C)C)[C@H]2O)[C@@H](CC=O)C[C@@H](C)[C@@H](O)/C=C/C=C/C[C@@H](C)OC(=O)C[C@H]1OC(C)=O (some centres not stated)	0.782% [at 21.2 µM]
COc1c(O[C@@H]2O[C@H](CO)[C@@H](O)[C@H](O)[C@H]2O)cc2c(c1OC)-c1ccc(SC)c(=O)cc1[C@@H](NC(C)=O)CC2	-17.8% [at 21.2 µM]
O=C(OC[C@H]1O[C@](O)(COC(=O)c2cccnc2)[C@@H](OC(=O)c2cccnc2)[C@@H]1OC(=O)c1cccnc1)c1cccnc1	-8.28%
Cc1ncc(COP(=O)(O)O)c(CN)c1O	-11.1%
O=C(O)/C=C/C(=O)Nc1ccc(S(=O)(=O)Nc2nccs2)cc1	-16.6%
CCN(CC)C(=O)[C@]1(c2ccccc2)C[C@@H]1CN	-9.32%
O=S(=O)(O)CCCS(=O)(=O)O	-10.2%
O=C(O)COc1ccccc1/C=N/NC(=O)c1ccncc1	-22.4%
COc1ccc(/C=N/NC(=O)c2ccncc2)c(C(=O)O)c1OC	2.21%
NC(=O)Oc1ccc(Cc2ccccc2)cc1	-29.6%
Cc1nc(NS(=O)(=O)c2ccc(N)cc2)nc(C)c1Br	-12%
COc1ccc2cc([C@H](C)CO)ccc2c1	-8.33%
c1ccc2c(c1)OCC(CN1CCCCC1)O2 (configuration not stated)	-0.887%
CC(C)(C)NC[C@H](O)COc1ccccc1C1CCCC1	-27.9% [at 21.2 µM]
CCCCCCCCCCCCCCCCCCCCCC(=O)Nc1ccn([C@@H]2O[C@H](CO)[C@@H](O)[C@@H]2O)c(=O)n1	-11.4%
NC(=O)c1cc[n+](CC2=C(C(=O)O)N3C(=O)[C@@H](NC(=O)C(c4ccccc4)S(=O)(=O)[O-])[C@H]3SC2)cc1 (some centres not stated)	-9.18% [at 21.2 µM]
CC(=O)N[C@@H]([C@@H](O)[C@H](O)[C@H](O)CO)[C@@H](O)CC(=O)C(=O)O	-6.73%
